Experimental findings from PubChem BioAssay (EPA / NIEHS) are described below.

Assay [1] deals with Transcription factor E2F1 (Homo sapiens) (UniProt Q01094). The experiment in a line: ATG_E2F_CIS: Attagene CIS-FACTORIAL HepG2 Assay for human E2F Transcription Factor 1 (AID 2282935). Particulars: HepG2 Attagene cis-reporter, E2F reporter RNA transcripts; actives raise or lower the signal. A digest of the protocol:
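First, HepG2 cells were transfected with reporter transcription units. Next, they were dosed for 24 h. Then RNA was isolated, converted to cDNA, PCR-amplified, FAM-labeled, HpaI-digested and analyzed by capillary electrophoresis.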

Assay [2] can be described thus: ATG_E_Box_CIS: Attagene CIS-FACTORIAL HepG2 Assay for human Enhancer Box (E-box) (AID 2282936). The conditions noted are these: HepG2 E-box cis-reporter transcription, actives raise or lower the signal. A digest of the protocol:
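Endogenous transcription factor activity was sensed in human HepG2 liver cells through transfected cis-promoter reporter units. After 24 h of dosing, total RNA was reverse-transcribed and reporter cDNA resolved by capillary electrophoresis.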

The nature of assay [3]: ATG_M_61_CIS: Attagene CIS-FACTORIAL HepG2 Assay for M61 Transcription Factor (Internal Marker) (AID 2282937). The conditions noted are these: HepG2 Attagene CIS-FACTORIAL M61 internal marker reporter; actives raise or lower the signal. A digest of the protocol: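 Endogenous transcription factor activity in HepG2 is read through transiently transfected cis-element reporter units. After 24 h dosing, RNA undergoes reverse transcription, PCR and primer extension with 6-FAM before capillary electrophoresis; DMSO-referenced bidirectional fit.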

Assay [4] can be described thus: ATG_EGR_CIS: Attagene CIS-FACTORIAL HepG2 Assay for human Early Growth Response 1 (EGR1) (AID 2282938). The conditions noted are these: HepG2 Attagene CIS-FACTORIAL EGR reporter mRNA; actives raise or lower the signal. A digest of the protocol: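 Activity is taken as induction or loss of reporter mRNA versus DMSO, fitted bidirectionally. Transcripts from cis-regulated reporter units in transiently transfected HepG2 were measured after 24 h by RT-PCR with capillary electrophoresis.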

Assay [5] is described as follows: ATG_M_19_CIS: Attagene CIS-FACTORIAL HepG2 Assay for M19 Transcription Factor (Internal Marker) (AID 2282939). The conditions noted are these: HepG2 Attagene CIS-FACTORIAL M19 internal marker reporter; actives raise or lower the signal. A digest of the protocol: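 Internal marker readout, fitted in both directions against DMSO, from HepG2 cells carrying transfected cis-element reporter constructs; RT-PCR and capillary electrophoresis of reporter mRNA after 24 h exposure.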

The nature of assay [6]: ATG_ERE_CIS: Attagene CIS-FACTORIAL HepG2 Assay for Estrogen Response Element (ERE) (AID 2282940). Particulars: HepG2 ERE cis-reporter, Attagene RNA transcript; actives raise or lower the signal. A digest of the protocol: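 After 24 h compound treatment, RNA from transfected HepG2 cells was reverse-transcribed, reporter cDNA PCR-amplified, FAM-labelled, HpaI-cut and resolved by capillary electrophoresis. ERE-driven cis reporter transcripts reflect endogenous factors; gain or loss scored against DMSO.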

Assay [7] can be described thus: ATG_Ets_CIS: Attagene CIS-FACTORIAL HepG2 Assay for human Erythroblast Transformation Specific (ETS) (AID 2282941). The conditions noted are these: HepG2 ETS cis-reporter transcription, actives raise or lower the signal. A digest of the protocol: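 Multiplexed reporter transcript profiling: HepG2, 24 h treatment, total RNA to cDNA, PCR, 6-FAM labelling, HpaI cut, capillary electrophoresis. Gain- or loss-of-signal fitted against DMSO.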

The target of assay [8] is Hepatocyte nuclear factor 3-beta (Homo sapiens) (UniProt Q9Y261). As to the kind of experiment: ATG_FoxA2_CIS: Attagene CIS-FACTORIAL HepG2 Assay for human Forkhead box A2 (FOXA2) (AID 2282942). Particulars: HepG2 cis-reporter transcription factor activity, 24 h; actives raise or lower the signal. A digest of the protocol:
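Reporter transcript induction is measured by fluorescence after capillary electrophoresis of RT-PCR products from HepG2 cells exposed 24 h. Cis-regulated reporter units report endogenous factor activity; curves fitted both directions against DMSO.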

A short description of assay [9]: ATG_FoxO_CIS: Attagene CIS-FACTORIAL HepG2 Assay for human Forkhead box O (FoxO) (AID 2282943). The conditions noted are these: HepG2 Attagene cis-reporter, FoxO element, mRNA; actives raise or lower the signal. A digest of the protocol: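 Values reflect reporter mRNA induction or loss in HepG2 cells 24 h post-dosing, fitted bidirectionally with DMSO as negative control and baseline. Detection used RT-PCR and fluorescence capillary electrophoresis.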

Assay [10] is described as follows: ATG_GATA_CIS: Attagene CIS-FACTORIAL HepG2 Assay for human GATA Binding Protein (AID 2282944). Particulars: HepG2 GATA cis-element reporter, Attagene multiplex mRNA; actives raise or lower the signal. A digest of the protocol: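 Reporter transcripts from a GATA cis-regulated unit, among multiplexed reporters in transfected HepG2 cells, were measured by RT-PCR with capillary electrophoresis after 24 h dosing. Induction or loss scored relative to DMSO.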

Assay [11] can be described thus: ATG_GLI_CIS: Attagene CIS-FACTORIAL HepG2 Assay for human Zinc Finger Protein GLI1 (AID 2282945). The conditions noted are these: HepG2, Attagene cis-factorial reporter mRNA, GLI element; actives raise or lower the signal. A digest of the protocol:
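HepG2 cells transiently transfected with cis-promoter multiplexed reporter units report endogenous transcription factor activity. After 24 h chemical exposure, reporter mRNA was quantified by RT-PCR, 6-FAM labelling, HpaI digestion and capillary electrophoresis, with bidirectional fitting against DMSO.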

In assay [12] the target is Bile acid receptor (Homo sapiens) (UniProt Q96RI1). The experiment in a line: ATG_IR1_CIS: Attagene CIS-FACTORIAL HepG2 Assay for human Nuclear Receptor Subfamily 1 Group H Member 4 (NR1H4), IR1 submotif (AID 2282946). The conditions noted are these: IR1 reporter transcription, actives raise or lower the signal. A digest of the protocol: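 Readout: reporter transcript levels by RT-PCR with fluorescent capillary electrophoresis, from HepG2 cells transiently transfected with multiplexed cis-regulated reporters and dosed 24 h. Gain- or loss-of-signal fitted versus DMSO negative control.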
Bile acid receptor (Homo sapiens), sequence (Q96RI1 whole entry, looked up): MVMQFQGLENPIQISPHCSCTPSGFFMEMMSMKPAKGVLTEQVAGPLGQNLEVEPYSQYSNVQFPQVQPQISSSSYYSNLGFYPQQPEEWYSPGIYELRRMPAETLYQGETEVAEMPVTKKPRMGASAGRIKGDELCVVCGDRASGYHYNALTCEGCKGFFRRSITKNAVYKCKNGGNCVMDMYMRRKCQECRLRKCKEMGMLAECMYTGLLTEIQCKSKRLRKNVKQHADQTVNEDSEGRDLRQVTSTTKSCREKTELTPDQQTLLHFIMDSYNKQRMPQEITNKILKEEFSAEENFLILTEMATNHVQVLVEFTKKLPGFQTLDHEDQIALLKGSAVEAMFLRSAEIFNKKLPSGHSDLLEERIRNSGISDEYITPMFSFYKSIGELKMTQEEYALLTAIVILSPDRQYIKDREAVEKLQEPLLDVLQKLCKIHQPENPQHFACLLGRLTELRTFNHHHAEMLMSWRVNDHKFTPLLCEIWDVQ

A short description of assay [13]: ATG_GRE_CIS: Attagene CIS-FACTORIAL HepG2 Assay for human Glucocorticoid Response Elements (GRE) (AID 2282947). Particulars: HepG2 GRE cis-reporter, Attagene multiplex mRNA; actives raise or lower the signal. A digest of the protocol: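 Cells (HepG2) bearing transfected cis-promoter reporter transcription units were treated with chemical for 24 hours. Reporter mRNA was measured via RT-PCR with capillary electrophoresis, and activity was fitted in both directions relative to DMSO.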

Assay [14] can be described thus: ATG_ISRE_CIS: Attagene CIS-FACTORIAL HepG2 Assay for human Interferon Regulatory Factor 1 (IRF1) binding to an Interferon-Stimulated Response Element (ISRE) (AID 2282948). Particulars: HepG2 ISRE cis-reporter (Attagene), mRNA transcription readout; actives raise or lower the signal. A digest of the protocol:
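Signal reflects induction or loss of ISRE-linked reporter mRNA in transiently transfected HepG2 cells after a 24 h treatment, detected by fluorescent RT-PCR fragments on capillary electrophoresis and normalised to DMSO.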

A short description of assay [15]: ATG_M_32_CIS: Attagene CIS-FACTORIAL HepG2 Assay for M32 Transcription Factor (Internal Marker) (AID 2282949).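 Also: background control marker of the multiplexed CIS panel rather than a real target.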 The conditions noted are these: HepG2 Attagene cis-factorial M32 reporter, mRNA; actives raise or lower the signal. A digest of the protocol:
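HepG2 human liver cells transiently transfected with cis-promoter-driven multiple reporter transcription units, dosed 24 h. Reporter mRNA quantified by RT-PCR, FAM-labelled primer extension, HpaI digest and capillary electrophoresis; bidirectional fit versus DMSO baseline.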

Assay [16] is described as follows: ATG_M_06_CIS: Attagene CIS-FACTORIAL HepG2 Assay for M06 Transcription Factor (Internal Marker) (AID 2282950). Particulars: HepG2 Attagene CIS-FACTORIAL M06 internal marker reporter; actives raise or lower the signal. A digest of the protocol: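 Serves as a background control readout. Transfected HepG2 exposed to compounds for 24 h, then reporter transcripts quantified by fluorescent RT-PCR and capillary electrophoresis. Both directions fitted against DMSO baseline.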

Assay [17] has as its target Hypoxia-inducible factor 1-alpha (Homo sapiens) (UniProt Q16665). The experiment in a line: ATG_HIF1a_CIS: Attagene CIS-FACTORIAL HepG2 Assay for human Hypoxia Inducible Factor 1 (HIF1A) (AID 2282951). The conditions noted are these: HepG2 Attagene cis-factorial HIF1a reporter transcription; actives raise or lower the signal. A digest of the protocol:
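Fluorescence intensity of capillary-separated, 6-FAM-labelled reporter amplicons gives mRNA induction in HepG2 cells carrying transfected cis-promoter reporter units; cells exposed 24 h, responses fitted up or down from DMSO.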

Assay [18] deals with Hepatocyte nuclear factor 6 (Homo sapiens) (UniProt Q9UBC0). As to the kind of experiment: ATG_HNF6_CIS: Attagene CIS-FACTORIAL HepG2 Assay for human Hepatocyte Nuclear Factor 6 (HNF6) (AID 2282952). The conditions noted are these: HepG2 Attagene cis-factorial HNF6 reporter transcription; actives raise or lower the signal. A digest of the protocol:
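Endogenous factor activity read in transiently transfected HepG2 via promoter-regulated reporter transcripts. RNA harvested 24 h post-dosing, reverse-transcribed, PCR-amplified, FAM-labelled, HpaI-digested and resolved by capillary electrophoresis; fitted in both directions against DMSO.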

For assay [19], the target named is Heat shock factor protein 1 (Homo sapiens) (UniProt Q00613). The experiment in a line: ATG_HSE_CIS: Attagene CIS-FACTORIAL HepG2 Assay for human Heat Shock Transcription Factor 1 (HSE) (AID 2282953). The conditions noted are these: HepG2 HSE cis-reporter, Attagene RNA transcription; actives raise or lower the signal. A digest of the protocol: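 Endogenous transcription factor activity in transiently transfected HepG2, read as reporter mRNA by RT-PCR with fluorescent capillary electrophoresis after 24 h. Gain or loss of signal fitted versus DMSO baseline.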
Heat shock factor protein 1 (Homo sapiens), sequence (Q00613 whole entry, looked up): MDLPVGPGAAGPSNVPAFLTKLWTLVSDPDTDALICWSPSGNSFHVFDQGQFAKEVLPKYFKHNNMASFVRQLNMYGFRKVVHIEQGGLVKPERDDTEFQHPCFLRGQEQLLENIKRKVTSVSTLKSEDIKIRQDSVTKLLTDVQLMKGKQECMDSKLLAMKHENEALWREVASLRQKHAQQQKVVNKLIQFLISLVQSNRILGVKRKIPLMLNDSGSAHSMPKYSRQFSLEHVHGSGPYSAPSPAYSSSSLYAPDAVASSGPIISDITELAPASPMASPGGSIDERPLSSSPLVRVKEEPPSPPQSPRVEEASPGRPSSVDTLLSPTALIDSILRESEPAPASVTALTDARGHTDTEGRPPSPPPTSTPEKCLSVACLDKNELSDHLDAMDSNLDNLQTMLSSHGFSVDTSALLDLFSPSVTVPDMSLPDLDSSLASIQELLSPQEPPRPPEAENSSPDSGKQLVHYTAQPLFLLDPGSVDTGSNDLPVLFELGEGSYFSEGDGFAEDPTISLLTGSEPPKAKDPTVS

Assay [20] can be described thus: ATG_MRE_CIS: Attagene CIS-FACTORIAL HepG2 Assay for human Metal Responsive Element (MRE) (AID 2282954). Particulars: HepG2 MRE cis-reporter transcription, Attagene multiplex; actives raise or lower the signal. A digest of the protocol: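 Cells were transfected with cis-promoter reporter transcription units, then dosed for 24 h. RNA was reverse-transcribed, amplified, fluorescently labelled and resolved by capillary electrophoresis, and activity was fitted in both directions relative to DMSO.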

The source made the active and inactive calls. The calls were made as follows: active = hit-call score of the fitted dose curve at least 0.9, where 1 is the maximum; inactive = score below 0.9.

Transcription factor E2F1 (Homo sapiens), sequence (Q01094 whole entry, looked up): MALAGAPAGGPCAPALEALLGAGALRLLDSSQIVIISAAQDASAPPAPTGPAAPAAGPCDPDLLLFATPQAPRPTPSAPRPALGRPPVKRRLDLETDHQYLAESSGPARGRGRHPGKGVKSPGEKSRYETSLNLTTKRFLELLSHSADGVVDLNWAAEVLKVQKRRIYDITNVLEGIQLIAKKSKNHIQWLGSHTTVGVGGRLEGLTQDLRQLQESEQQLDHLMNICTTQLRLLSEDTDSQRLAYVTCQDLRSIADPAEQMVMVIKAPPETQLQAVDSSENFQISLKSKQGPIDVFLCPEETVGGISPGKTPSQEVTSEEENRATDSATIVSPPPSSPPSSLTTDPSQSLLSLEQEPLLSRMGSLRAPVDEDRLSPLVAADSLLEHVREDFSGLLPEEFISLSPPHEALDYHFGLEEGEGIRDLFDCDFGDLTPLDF
Hypoxia-inducible factor 1-alpha (Homo sapiens), sequence (Q16665 whole entry, looked up): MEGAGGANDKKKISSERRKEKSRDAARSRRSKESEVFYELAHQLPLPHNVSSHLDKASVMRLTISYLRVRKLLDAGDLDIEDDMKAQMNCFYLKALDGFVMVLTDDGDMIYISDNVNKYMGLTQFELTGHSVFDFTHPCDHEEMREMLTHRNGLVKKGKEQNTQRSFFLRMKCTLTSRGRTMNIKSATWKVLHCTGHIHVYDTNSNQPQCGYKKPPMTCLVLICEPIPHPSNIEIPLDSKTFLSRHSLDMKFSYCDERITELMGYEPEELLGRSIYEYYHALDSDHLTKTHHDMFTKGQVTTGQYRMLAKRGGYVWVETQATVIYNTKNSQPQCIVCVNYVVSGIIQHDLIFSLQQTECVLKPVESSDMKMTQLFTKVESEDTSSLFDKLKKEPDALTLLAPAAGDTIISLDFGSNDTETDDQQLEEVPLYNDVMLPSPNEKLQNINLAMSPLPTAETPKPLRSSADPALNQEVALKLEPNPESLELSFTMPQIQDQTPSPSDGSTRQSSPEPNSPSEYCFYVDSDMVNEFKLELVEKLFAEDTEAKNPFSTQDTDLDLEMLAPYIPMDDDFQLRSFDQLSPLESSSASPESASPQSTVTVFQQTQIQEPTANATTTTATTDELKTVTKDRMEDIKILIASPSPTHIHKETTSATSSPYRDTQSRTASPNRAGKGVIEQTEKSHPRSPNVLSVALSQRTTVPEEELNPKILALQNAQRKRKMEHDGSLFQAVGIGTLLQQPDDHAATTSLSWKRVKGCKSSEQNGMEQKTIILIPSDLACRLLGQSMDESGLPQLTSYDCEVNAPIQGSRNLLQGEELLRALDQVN
Hepatocyte nuclear factor 3-beta (Homo sapiens), sequence (Q9Y261 whole entry, looked up): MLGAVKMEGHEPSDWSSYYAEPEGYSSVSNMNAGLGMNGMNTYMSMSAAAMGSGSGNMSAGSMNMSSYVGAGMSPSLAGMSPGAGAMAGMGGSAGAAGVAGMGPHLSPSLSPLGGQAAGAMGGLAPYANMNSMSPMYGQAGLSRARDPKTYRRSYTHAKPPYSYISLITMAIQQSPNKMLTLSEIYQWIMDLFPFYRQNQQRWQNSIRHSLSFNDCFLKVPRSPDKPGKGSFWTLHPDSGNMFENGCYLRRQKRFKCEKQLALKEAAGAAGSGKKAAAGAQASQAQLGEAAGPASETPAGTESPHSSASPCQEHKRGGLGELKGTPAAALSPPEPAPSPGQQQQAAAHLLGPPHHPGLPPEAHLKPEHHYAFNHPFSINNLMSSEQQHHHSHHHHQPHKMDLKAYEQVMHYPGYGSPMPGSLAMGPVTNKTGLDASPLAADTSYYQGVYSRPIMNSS
Hepatocyte nuclear factor 6 (Homo sapiens), sequence (Q9UBC0 whole entry, looked up): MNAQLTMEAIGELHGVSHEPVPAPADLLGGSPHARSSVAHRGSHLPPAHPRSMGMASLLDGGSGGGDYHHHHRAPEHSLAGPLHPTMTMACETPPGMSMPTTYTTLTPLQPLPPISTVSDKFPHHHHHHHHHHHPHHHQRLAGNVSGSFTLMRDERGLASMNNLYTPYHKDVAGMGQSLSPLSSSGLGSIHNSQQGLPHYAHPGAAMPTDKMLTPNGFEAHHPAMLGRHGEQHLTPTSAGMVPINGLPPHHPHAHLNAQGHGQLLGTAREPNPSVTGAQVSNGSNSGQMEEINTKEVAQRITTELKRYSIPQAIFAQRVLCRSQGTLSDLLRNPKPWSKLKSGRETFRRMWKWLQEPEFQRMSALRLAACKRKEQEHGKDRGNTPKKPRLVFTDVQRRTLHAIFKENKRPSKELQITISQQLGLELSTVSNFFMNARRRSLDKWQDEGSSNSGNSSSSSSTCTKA

Regarding `CCCCOCN(C(=O)CCl)c1c(CC)cccc1CC`, the result in assay [1], in assay [2], in [3], in assay [4], in [5] and in assay [6] was inactive. Moreover, the call in assay [7], in assay [8], in [9], in assay [10], in assay [11] and in [12] was inactive. The result in assay [13], in assay [14], in [15], in assay [16], in assay [17] and in assay [18] was inactive. Further, the call in assay [19] and in assay [20] was inactive.
In the case of `CCN(CC)C(=O)C(C)Oc1cccc2ccccc12` (configuration not stated), the molecule was called inactive in assay [1], in assay [2], in assay [3], in assay [5], in [7] and in [8]. Also, the call in assay [9], in [10], in assay [11], in [12], in [14] and in [15] was inactive. Further, the outcome in assay [16], in assay [18] and in assay [19] was inactive. Also, the AC50 in [6] is 25.2 µM (active); in assay [17], 23.6 µM (active); in assay [20], 7.47 µM (active).
Turning to `COP(=O)(OC)O/C(C)=C/C(=O)N(C)C`, the molecule was called inactive in [1], in assay [2], in assay [3], in [5], in assay [7] and in assay [8]. The outcome in [9], in assay [10], in assay [11], in assay [14], in assay [15] and in [16] was inactive. Besides, the outcome in [17], in [18], in assay [19] and in assay [20] was inactive. Moreover, in assay [6], the AC50 was 23.5 µM (active).
`COC(=O)NS(=O)(=O)c1ccc(N)cc1`: the outcome in assay [1], in assay [2], in [3], in assay [5], in assay [6] and in [7] was inactive. For the same molecule, the call in assay [8], in [9], in assay [10], in [11], in assay [13] and in [14] was inactive. The call in assay [15], in assay [16], in assay [17], in assay [18] and in assay [20] was inactive.
